16 compounds from PubChem BioAssay (NCATS) can be followed below.

Calls of active or inactive are those of the source. Calls follow the shape of the dose curve; as a rule, active = well fitted activation curve with a large enough effect; inconclusive = small, poorly fitted or top-dose-only effect; inactive = flat fitted curve, though single readings scatter.

The assay in a line: Cellular Toxicity (caspase-3) Mesangial (AID 660).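 Also: cells exposed to compound for 16 h before the caspase read.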 The settings on record: mesangial cells, normalized: DMSO 0%, 100 µM tamoxifen 100%; series mostly up to 91.7 µM; caspase-3 activation: at the top concentration. The text has this: NIH Chemical Genomics Center [NCGC]
NIH Molecular Libraries Screening Centers Network [MLSCN]
National Institutes of Environmental Health Sciences [NIEHS]
National Toxicology Program [NTP]
We have developed a 1536-well cell-based assay for quantitative high throughput screening (qHTS) against a number of cell lines to determine in vitro caspase 3/7 of small molecules. This particular assay uses the mesangial cell line which is derived from normal human renal glomeruli.
NCGC Assay Protocol Summary:
The Caspase-Glo 3/7 assay (Promega) is a homogeneous method to measure caspase-3 and caspase-7 activities in cultured cells. The quantitation of caspase 3/7 activity is based on the cleavage of a peptide-aminoluciferin substrate. After caspase cleaves the substrate the free aminoluciferin is liberated and serves as the substrate of luciferase, which generates the light. The luminescent signal is proportional to amount of caspase 3/7 activity present.
Using the Caspase-Glo 3/7 assay, the amount of caspase 3/7 activity was measured in the mesangial cell line with complete culture medium following compound treatment for 16 hours. The assay was performed in opaque white 1536-well plates. In the screen, tamoxifen and doxorubicin were used as positive controls. Library compounds were measured for their ability to cause the activation of caspase 3/7 in the cell line, as reflected by an increase in luminescence signal, in a concentration-dependent manner. Data were normalized to the controls for basal activity (DMSO only) and 100% stimulation (100 uM tamoxifen). AC50 values were determined from concentration-response data modeled with the standard Hill equation.
qHTS protocol for caspase 3/7 assay in mesangial cell line
[Step] [Parameter] [Value] [Description]
1. Reagent; 5 uL; 1000 mesangial cells/well
2. Time; 5 hr; 37 °C incubation
4. Controls; 23 nL; Tamoxifen 0.23 uM to 100 uM & doxorubicin 7.0 pM to 100 uM
5. Time; 16 hr; 37 °C incubation
6. Reagent; 5 uL; Caspase-Glo 3/7 reagent
7. Time; 20 min; Room Temperature
8. Detection; Luminescence; Viewlux plate reader
Keywords: caspase 3/7, apoptosis, mesangial cell line, luminescence, NTPHTS, NTPHTS_NCGC, NIEHS, EPA, DSSTox, MLSMR, MLSCN, NIH Roadmap, qHTS, NCGC
For `CCCCC/C=C\C/C=C\CCCCCCCC(=O)O`, the “caspase-3 activation” value was 0.828% (inactive).
Same read-out and setting: with `IC(I)I` the figure was -0.841% (inactive); with `CCOC(C)=O`, 0.212% (inactive).
Consider `CC1=C(/C=C/C(C)=C/C=C/C(C)=C/CO)C(C)(C)CCC1`, for which the “caspase-3 activation” value is 0.818% (inactive).
Take `CC(C)=O`: the “caspase-3 activation” value is -0.13% (inactive).
Consider `CCCCCCCC(=O)O`, for which the outcome was inactive.
On to `O=CCCCC=O`, for which the “caspase-3 activation” value is 0.932% (inactive).
Same read-out and setting: to `O=C(O)CCC(=O)C(=O)O` belongs 0.0505% (inactive); to `CC1=C2[C@@H]([C@H](C)CC[C@H]2/C=C(\C)C(=O)O)[C@H](O)C1`, -0.117% (inactive); to `CCCCCCCC/C=C\CCCCCCCC(=O)O`, 0.235% (inactive).
For `O=S(=O)(O)O`, the compound was classed as inactive.
`Cc1ccccc1`: the outcome was inactive.
Regarding `CC(C)(C)NC(=O)[C@@H]1C[C@@H]2CCCC[C@@H]2CN1C[C@@H](O)[C@H](Cc1ccccc1)NC(=O)[C@H](CC(N)=O)NC(=O)c1ccc2ccccc2n1`, the “caspase-3 activation” value is 24.6% (inactive).
The same measure, in the same setting: with `CCOc1ccc2c(c1)C(C)=CC(C)(C)N2` the figure was -0.522% (inactive).
In the case of `CC(O)CO` (stereo unspecified), the compound was called inactive.
For the compound `Nc1ccn([C@H]2CS[C@@H](CO)O2)c(=O)n1`, the “caspase-3 activation” value was 0.233% (inactive).
